# Out of some 39,000 compounds screened, about 3,300 (8.5%) were called active. Many of the other results were omitted from the sample, so actives are more common in it than they were.
# Test system: HepG2
# Assay: cytotoxicity call (relative viability < 0.9)
# Conditions: 10 µM
row,SMILES,cytotoxicity call
1,CSc1c(-c2ccc(Cl)cc2)[nH]c2ccccc12,active
2,O=C(C[C@@H]1CC[C@@H](NC(=O)CN2CCOCC2)[C@H](CO)O1)NCc1cccc(F)c1,inactive
3,O=C(O)[C@H]1C[C@H](O)CN1Cc1ccccc1,inactive
4,C[C@@H]1CN([C@H](C)CO)C(=O)Cc2cc(NS(=O)(=O)c3ccc(Cl)cc3)ccc2O[C@@H]1CN(C)Cc1ccc(Cl)c(Cl)c1,active
5,Cn1cnc(S(=O)(=O)N2C[C@@H](O)COC[C@@H]3O[C@@H](CC(=O)NCc4cccc(F)c4)CC[C@H]32)c1,inactive
6,C[C@H](CO)N1C[C@H](C)[C@@H](CN(C)CC2CCCCC2)Oc2ccc(NC(=O)Nc3ccc(F)cc3)cc2CC1=O,inactive
7,C[C@@H]1CN([C@H](C)CO)C(=O)c2cc(NC(=O)Nc3ccccc3)ccc2O[C@@H](C)CCCCO[C@H]1CN(C)Cc1ccccc1,active
8,CC(C)=CCCC(C)=CCO,active
9,C[C@H](CO)N1C[C@H](C)[C@H](CN(C)Cc2ccc(C(=O)Nc3ccccc3N)cc2)Oc2ccc(NC(=O)Nc3cccc4ccccc34)cc2CC1=O,active
10,O=C([O-])C(O)C(O)C(O)C(O)C(O)CO.O=C([O-])C(O)C(O)C(O)C(O)C(O)CO.[Ca+2] (centres undefined),inactive
11,COc1ccc(CNC(=O)c2cc3c(c(-c4cccc(-c5cccc(C#N)c5)c4)n2)[C@@H](CCO)N([S@](=O)C(C)(C)C)C3)cc1,inactive
12,Cc1cccc(S(=O)(=O)N2C[C@@H](O)COC[C@@H]3O[C@H](CC(=O)N4CCN(C)CC4)CC[C@H]32)c1,inactive
13,C[C@H](CO)N1C[C@H](C)[C@H](CN(C)C(=O)Nc2cccc3ccccc23)OCCCC[C@H](C)Oc2ccc(NS(=O)(=O)c3ccc(Cl)cc3)cc2C1=O,inactive
14,C[C@@H]1CN([C@H](C)CO)C(=O)c2cc(NC(=O)Nc3ccc(C(F)(F)F)cc3)ccc2O[C@@H](C)CCCCO[C@H]1CN(C)C(=O)Nc1ccc(C(F)(F)F)cc1,active
15,Brc1ccc2nc(N3CCCN(Cc4ccccc4)CC3)nc(NC3CCN(Cc4ccccc4)CC3)c2c1,active
16,C[C@@H]1CCCCO[C@@H](CN(C)Cc2ccncc2)[C@H](C)CN([C@H](C)CO)C(=O)c2cc(NC(=O)Nc3ccc(C(F)(F)F)cc3)ccc2O1,active
17,CO[C@H]1C[C@@H](O[C@@H]2/C(C)=C/C[C@@H]3C[C@@H](C[C@]4(CC[C@H](C)[C@@H](C5CCCCC5)O4)O3)OC(=O)[C@@H]3C=C(C)/C(=N/O)[C@H]4OC/C(=C\C=C\[C@@H]2C)[C@]43O)O[C@@H](C)[C@@H]1O,inactive
18,CC(C)=CCc1c(O)cc2oc(C)cc(=O)c2c1O,inactive
19,CO[C@@H]1CN(C)C(=O)c2cc(NS(C)(=O)=O)ccc2OC[C@H](C)N(C(=O)C2CCCCC2)C[C@H]1C,inactive
20,CCCCC[C@H]1C[C@H](O[C@H]2O[C@@H](CO)[C@@H](O)[C@@H](O)[C@@H]2O)CC(=O)O1,inactive
21,C[N+](C)(C)CCCCNC(=O)[C@@H]1C[C@@H]2C(=O)N3CCC[C@H]3C(=O)N2[C@@H]1c1cccc(OCCO)c1,inactive
22,C[C@H]1CCCCO[C@H](CN(C)Cc2ccc(C(F)(F)F)cc2)[C@@H](C)CN([C@@H](C)CO)C(=O)c2cc(NC(=O)Nc3ccccc3)ccc2O1,active

row,SMILES,cytotoxicity call
1,CO[C@H]1CN(C)C(=O)c2cc(NC(=O)Nc3ccccc3)ccc2OC[C@@H](C)N(C(=O)CN(C)C)C[C@@H]1C,inactive
2,C[C@H](CO)N1C[C@H](C)[C@H](CN(C)S(=O)(=O)c2ccc(F)cc2)OCCCC[C@H](C)Oc2ccc(NC(=O)CCC(F)(F)F)cc2C1=O,inactive
3,Cc1ccc(S(=O)(=O)N(C)C[C@H]2Oc3cc(C#Cc4ccccc4)ccc3S(=O)(=O)N([C@H](C)CO)C[C@H]2C)cc1,inactive
4,COCCNC(=O)C[C@@H]1CC[C@@H]2[C@H](COC[C@@H](O)CN2S(=O)(=O)c2ccccc2C)O1,inactive
5,COc1ccc(NC(=O)N(C)C[C@H]2OCCCC[C@H](C)Oc3ccc(NC(=O)Nc4cccc5ccccc45)cc3C(=O)N([C@@H](C)CO)C[C@H]2C)cc1,inactive
6,C[C@@H]1CN([C@H](C)CO)C(=O)c2cc(NC(=O)Cn3cnnn3)ccc2O[C@@H]1CN(C)C(=O)Nc1ccccc1,inactive
7,Cc1ccc(S(=O)(=O)N(C)C[C@@H]2OCCCC[C@@H](C)Oc3ccc(NS(=O)(=O)c4ccc(F)cc4)cc3C(=O)N([C@@H](C)CO)C[C@@H]2C)cc1,inactive
8,C=C/C=C/[C@@H]1C(=C)CN([C@@H](Cc2ccccc2)C(=O)OC)[C@H]1[C@@H](O)CCn1cc(-c2ccc(C(=O)NO)s2)nn1,inactive
9,C[C@@H]1CN([C@@H](C)CO)S(=O)(=O)c2ccc(C#CC3CCCC3)cc2O[C@H]1CN(C)Cc1cncnc1,inactive
10,NC[C@H]1CCN(c2ccc(Oc3ccccc3)cc2)C1,active
11,C[C@H](CO)N1C[C@H](C)[C@@H](CN(C)Cc2ccc(C(=O)Nc3ccccc3N)cc2)Oc2ccc(NC(=O)Nc3ccc(F)cc3)cc2C1=O,inactive
12,COc1cccc(-c2ccc3c(c2)O[C@H](CN(C)C(=O)C2CCC2)[C@H](C)CN([C@H](C)CO)S3(=O)=O)c1,inactive
13,C[C@@H]1CN([C@H](C)CO)C(=O)c2cc(NC(=O)NC3CCCCC3)ccc2O[C@@H]1CN(C)Cc1ccc(Oc2ccccc2)cc1,active
14,C[C@H](CO)N1C[C@H](C)[C@@H](CN(C)Cc2ccc(Oc3ccccc3)cc2)Oc2ccc(NC(=O)CCCN(C)C)cc2C1=O,inactive
15,Cn1cnc([N+](=O)[O-])c1Cl,inactive
16,C[C@H]1CN([C@@H](C)CO)S(=O)(=O)c2ccc(C#Cc3ccccc3)cc2O[C@@H]1CN(C)S(C)(=O)=O,inactive
17,C[C@H](CO)N1C[C@H](C)[C@H](CN(C)Cc2ccc(C(=O)Nc3ccccc3N)cc2)Oc2ccc(NC(=O)Nc3ccc(F)cc3)cc2C1=O,inactive
18,C[C@@H]1CN([C@H](C)CO)C(=O)c2cc(NS(=O)(=O)c3ccc(F)cc3)ccc2O[C@@H](C)CCCCO[C@@H]1CN(C)Cc1ccc2c(c1)OCO2,inactive
19,COc1ccc2c3c([nH]c2c1)[C@H](CO)N(C[C@]13CCN(CC1)C(=O)c1ccccc1F)C(=O)Nc1ccccc1F,inactive
20,C[C@@H]1CCCCO[C@@H](CN(C)C(=O)NC2CCCCC2)[C@H](C)CN([C@H](C)CO)C(=O)c2cc(NC(=O)Nc3ccc4c(c3)OCO4)ccc2O1,inactive
21,Cc1ccc(S(=O)(=O)Nc2ccc3c(c2)C(=O)N([C@H](C)CO)C[C@H](C)[C@H](CN(C)S(=O)(=O)c2ccc(Cl)cc2)OCCCC[C@@H](C)O3)cc1,inactive
22,C[C@@H]1CCCCO[C@@H](CN(C)C(=O)Nc2cccc3ccccc23)[C@H](C)CN([C@H](C)CO)C(=O)c2cc(NS(=O)(=O)c3ccc(F)cc3)ccc2O1,active

row,SMILES,cytotoxicity call
1,CC(C)(C)OC(=O)C[C@@H]1CC=CC[C@H](CC(=O)N[C@@H](CO)Cc2ccccc2)C(=O)N2CCC[C@@H]2COC1=O,inactive
2,C[C@H]1CN([C@@H](C)CO)C(=O)Cc2cc(NC(=O)Nc3cccc4ccccc34)ccc2O[C@H]1CN(C)Cc1ccccc1,inactive
3,C[C@H]1CCCCO[C@H](CN(C)Cc2ccccc2)[C@@H](C)CN([C@@H](C)CO)C(=O)c2cc(NC(=O)Nc3cccc4ccccc34)ccc2O1,active
4,C[C@@H]1CCCCO[C@@H](CN(C)Cc2ccc(Cl)c(Cl)c2)[C@@H](C)CN([C@@H](C)CO)C(=O)c2cc(NC(=O)NC3CCCCC3)ccc2O1,active
5,COc1ccc(NC(=O)N(C)C[C@@H]2OCCCC[C@@H](C)Oc3ccc(NS(=O)(=O)c4ccc(F)cc4)cc3C(=O)N([C@H](C)CO)C[C@@H]2C)cc1,inactive
6,C[C@@H]1CCCCO[C@H](CN(C)C(=O)Nc2cccc3ccccc23)[C@@H](C)CN([C@@H](C)CO)C(=O)c2cc(N(C)C)ccc2O1,inactive
7,C[C@@H]1CN([C@@H](C)CO)S(=O)(=O)c2ccc(C#CC3CC3)cc2O[C@H]1CN(C)Cc1ccccc1F,inactive
8,C[C@H](CO)N1C[C@H](C)[C@H](CN(C)CC2CCCCC2)Oc2c(NC(=O)Nc3ccc(F)cc3)cccc2C1=O,inactive
9,Cc1noc(C)c1NC(=O)Nc1cccc2c1O[C@@H](CN(C)S(=O)(=O)c1cn(C)cn1)[C@@H](C)CN([C@H](C)CO)C2=O,inactive
10,CN(C)CCCNC(=O)[C@H]1[C@H](CO)[C@H]2Cn3c(ccc(-c4ccncc4)c3=O)[C@@H]1N2C(=O)C1CC1,inactive
11,Cc1ccccc1C(OCCN(C)C)c1ccccc1.O=C(O)CC(O)(CC(=O)O)C(=O)O (centres undefined),inactive
12,C[C@@H]1CN([C@@H](C)CO)C(=O)c2cc(NC(=O)Nc3cccc4ccccc34)ccc2O[C@@H](C)CCCCO[C@@H]1CN(C)Cc1ccccc1,active
13,COCC(=O)N1CC[C@]2(CC1)CN([C@@H](CO)c1c2c2ccc(cc2n1C)OC)C(=O)Cc1ccccc1,inactive
14,C[C@H](CO)N1C[C@H](C)[C@H](CN(C)C(=O)Nc2ccc(C(F)(F)F)cc2)Oc2ccc(NC(=O)Nc3ccc(C(F)(F)F)cc3)cc2CC1=O,active
15,C[C@@H]1CN([C@@H](C)CO)C(=O)c2cc(NC(=O)Nc3ccccc3)ccc2O[C@@H](C)CCCCO[C@H]1CN(C)C(=O)OC(C)(C)C,inactive
16,Cc1noc(C)c1S(=O)(=O)N(C)C[C@H]1Oc2ccc(NS(=O)(=O)c3cccs3)cc2CC(=O)N([C@@H](C)CO)C[C@H]1C,inactive
17,O=C(C[C@@H]1C[C@H]2c3cc(NC(=O)NC4CCCC4)ccc3O[C@H]2[C@@H](CO)O1)NCc1ccc(-c2ccccc2)cc1,inactive
18,CCn1c(=O)c(-c2cc(NC(=O)Nc3ccccc3)c(F)cc2Br)cc2cnc(NC)cc21,active
19,COc1ccc(S(=O)(=O)Nc2ccc3c(c2)CC(=O)N([C@@H](C)CO)C[C@H](C)[C@@H](CN(C)S(=O)(=O)c2cccs2)O3)cc1,inactive
20,COc1c(-c2ccccc2)oc2c(ccc3ccoc32)c1=O,inactive

# — the antibiotic and cytotoxicity screens of Wong et al. (2023)
